An excerpt weighted towards active compounds, which were near 8% of everything screened.
KB-V1 MDR tox: qHTS assay for MDR1-selective chemotherapeutics: Primary screen using the drug-selected MDR subline cells KB-V1; KB-V1 MDR cells viability, CellTiter-Glo, 72 h; Potency, µM (highest dose often 46.1 µM), usual class: cytotoxic; 400,000 compounds, 3.4% hits; AID 1347076, 2019; also: nearly all actives have a fitted effect of over 60% in size
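Following 72 h at 37 degrees C with compound, KB-V1 cell viability was read by CellTiter-Glo luminescence, medium being phenol-red-free DMEM plus 10% FBS; concentration-response parameters came from normalized, curve-fitted qHTS data.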
MCF10A rereplic: A quantitative high throughput screen for small molecules that induce DNA re-replication in MCF 10a normal breast cells. MCF 10A DNA re-replication, Hoechst nuclear intensity, 48 h. Potency, µM (top dose mostly 46.1 µM), usual class: activators. 350,000 compounds, 2.9% hits; also: nearly all actives have a fitted effect of over 50% in size
KB-3-1 cytotox: qHTS assay for MDR1-selective chemotherapeutics: Primary screen using the parental adenocarcinoma cell KB-3-1 | KB-3-1 viability, CellTiter-Glo ATP luminescence, 72 h | Potency, µM (titrated, usually from 46.1 µM), hits mostly cytotoxic | 400,000 compounds, 1.4% hits | AID 1347075, 2019; also: nearly all actives have a fitted effect of over 60% in size
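KB-3-1 parental drug-naive adenocarcinoma cells in DMEM/10% FBS, incubated 72 h at 37 C with pin-transferred compounds across a concentration series. Viability by CellTiter-Glo luminescence; concentration-response curves fitted after normalization.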
HT1080 IDH1KD tx: qHTS for induction of synthetic lethality in tumor cells producing 2HG: qHTS for the HT-1080-IDH1KD cell line. HT-1080 IDH1 knockdown viability, ATP luminescence, 48 h. 360,000 compounds, 2% hits. Potency, µM (highest dose often 46.1 µM), hits mostly cytotoxic. AID 686971, 2013
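IDH1KD HT-1080 cells, 750/well, RPMI + 5% FBS; compound pinned after 2 h settling; 48 h, 37 °C; CellTiter-Glo luminescence; % activity normalised to DMSO and no-cell wells; curves fitted, classed by r2 and efficacy.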
HT1080NT lethal: qHTS for induction of synthetic lethality in tumor cells producing 2HG: qHTS for the HT-1080-NT fibrosarcoma cell line; HT-1080-NT fibrosarcoma viability, CellTiter-Glo ATP luminescence, 48 h; 360,000 compounds, 1.6% hits; AID 686970, 2013; Potency, µM (titrated, usually from 46.1 µM), most hits filed as cytotoxic;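 also: NT is the 2HG producing partner of a matched IDH1 knockdown line; nearly all actives have a fitted effect of over 55% in size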
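A 48-hour cytotoxicity screen used HT-1080-NT cells plated 2 hours before compound delivery. ATP-based CellTiter-Glo luminescence measured viability, normalized to DMSO and no-cell controls.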
SW480 rerep: A quantitative high throughput screen for small molecules that induce DNA re-replication in SW480 colon adenocarcinoma cells | AID 624297, 2012 | 340,000 compounds, 1.8% hits | SW480 DNA re-replication, Hoechst DNA content imaging, 48 h | Potency, µM (highest dose often 46.1 µM), usual class: activators; also: nearly all actives have a fitted effect of over 55% in size
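SW480 cells exposed to compounds for 48 hr at 37 C, 5% CO2, then Hoechst-stained 40 min. Nuclear DNA content imaged by fluorescence scanning (405 nm excitation, 500-530 nm emission); re-replication scored as increased high-intensity nuclei.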
Large screens that a line does not name were inactive. Calls follow the shape of the dose curve; as a rule, active = well fitted curve in the direction sought with a large enough effect; inconclusive = small, poorly fitted or top-dose-only effect, or another doubt; inactive = no such curve, though single readings can be large; an effect the other way counts as inactive or inconclusive.

CCNc1oc(/C=C/c2ccc(OCC)cc2)nc1C#N	MCF10A rereplic 2.59µM, KB-3-1 cytotox inconclusive, HT1080 IDH1KD tx inconclusive, SW480 rerep 3.26µM
COc1ccccc1OCCCCN1CCN(C(c2ccccc2)c2ccccc2)CC1	KB-V1 MDR tox inconclusive, MCF10A rereplic inconclusive, KB-3-1 cytotox inconclusive, HT1080 IDH1KD tx 18µM, HT1080NT lethal inconclusive, SW480 rerep inconclusive
Cc1cc(=O)n(CC(=O)NC(C)c2ccccc2)c2c1c(C)nn2-c1cccc(F)c1 (configuration not stated)	none (no result: MCF10A rereplic, HT1080 IDH1KD tx, HT1080NT lethal, SW480 rerep)
COc1ccc(C(=O)Nn2c(CC(C)C)nc3cc(Cl)ccc3c2=O)c(OC)c1	none
O=C(Nc1ccc(Oc2ccccc2)cc1)c1csc(COCCO)n1	HT1080 IDH1KD tx inconclusive, HT1080NT lethal inconclusive (no result: MCF10A rereplic, SW480 rerep)
CCCOc1ccc(-c2nn(-c3ccccc3)cc2/C=C2\SC(N)=NC2=O)cc1	MCF10A rereplic 4.6µM, SW480 rerep inconclusive
c1ccc(OCCNc2nc(NCC3CC3)nc3ccsc23)cc1	KB-V1 MDR tox inconclusive, HT1080 IDH1KD tx inconclusive, HT1080NT lethal 20.6µM (no result: MCF10A rereplic, SW480 rerep)
CC1(C)OC2C(CO)OC(n3cnc4c(=S)nc(N)[nH]c43)C2O1 (configuration not stated)	KB-V1 MDR tox inconclusive, KB-3-1 cytotox inconclusive, HT1080NT lethal inconclusive (no result: MCF10A rereplic, SW480 rerep)
COc1cccc(CNc2nc3cc(-c4ccccc4C)sc3c(=O)n2C)c1OC	KB-3-1 cytotox inconclusive, HT1080 IDH1KD tx inconclusive, HT1080NT lethal inconclusive (no result: MCF10A rereplic, SW480 rerep)
COc1ccc(N(C)C(=O)Cn2cc(S(=O)(=O)N3CCN(c4ccccc4F)CC3)c3ccccc3c2=O)c(OC)c1	none (no result: MCF10A rereplic, HT1080 IDH1KD tx, HT1080NT lethal, SW480 rerep)
COc1cccc(/C=N/NC(=O)CNC(=O)c2cccnc2)c1O	MCF10A rereplic inconclusive, HT1080 IDH1KD tx 12µM, HT1080NT lethal inconclusive, SW480 rerep inconclusive
CC(=O)N1CCN(c2ccc(Oc3ccc([N+](=O)[O-])c(C(F)(F)F)c3)cc2)CC1	KB-V1 MDR tox 5.17µM, MCF10A rereplic inconclusive, KB-3-1 cytotox inconclusive, HT1080NT lethal inconclusive
Cc1c(C(=O)Nc2ccccc2)sc2nc(-c3cc4cc(Cl)ccc4oc3=O)[nH]c(=O)c12	none (no result: MCF10A rereplic, HT1080 IDH1KD tx, HT1080NT lethal, SW480 rerep)
CCC(=O)Nc1nc(C)c(-c2csc(Nc3cccc(O)c3)n2)s1	KB-V1 MDR tox inconclusive, MCF10A rereplic 21µM, KB-3-1 cytotox inconclusive, HT1080 IDH1KD tx 0.46µM, HT1080NT lethal inconclusive, SW480 rerep inconclusive
COCCCn1c(=N)c(C(=O)NCc2cccnc2)cc2c(=O)n3cc(C)ccc3nc21	KB-V1 MDR tox inconclusive (no result: MCF10A rereplic, HT1080 IDH1KD tx, HT1080NT lethal, SW480 rerep)
CCOC(=O)C1CCCN(c2ncnc3c2cnn3-c2ccc(Cl)cc2)C1 (configuration not stated)	KB-V1 MDR tox 13µM, MCF10A rereplic inconclusive, HT1080 IDH1KD tx inconclusive
CCOc1cc(/C=C/c2nc3cc(C)c(C)cc3s2)ccc1OCC(=O)N1CCOCC1	KB-V1 MDR tox 10.3µM, MCF10A rereplic 13µM, SW480 rerep inconclusive
O=C1CN(S(=O)(=O)c2ccc(Cl)cc2)c2ccccc2N1	none
COCCn1c(C)cc(O)c(C(c2ccc(OC)cc2)N2CCN(c3ccccc3)CC2)c1=O (configuration not stated)	none (no result: MCF10A rereplic, HT1080 IDH1KD tx, HT1080NT lethal, SW480 rerep)
Cc1nc([N+](=O)[O-])cn1CC(O)c1ccc2c(c1)OCCO2 (configuration not stated)	none (no result: MCF10A rereplic, HT1080 IDH1KD tx, HT1080NT lethal, SW480 rerep)
Cc1cccc(C(=O)OC(C)C(=O)N2CCc3ccccc3C2)c1C (configuration not stated)	KB-V1 MDR tox 18.4µM
O=c1c2c3c(sc2n(CCN2CCCCC2)c(=O)n1Cc1ccco1)CCCCC3	KB-V1 MDR tox inconclusive, MCF10A rereplic 12.6µM, HT1080 IDH1KD tx inconclusive, HT1080NT lethal inconclusive, SW480 rerep inconclusive
Cc1cccc(C(=O)NC(=S)Nc2ccc(Cc3ccncc3)cc2)c1	MCF10A rereplic inconclusive, KB-3-1 cytotox inconclusive, HT1080 IDH1KD tx inconclusive, HT1080NT lethal inconclusive
CCCc1nnc(NC(=O)c2cc(=O)c3cc(Cl)ccc3o2)s1	KB-V1 MDR tox inconclusive (no result: MCF10A rereplic, HT1080 IDH1KD tx, HT1080NT lethal, SW480 rerep)
CC(C)c1ccc(C(C)NC(=O)C2CCCC2)cc1 (configuration not stated)	KB-3-1 cytotox inconclusive
Cc1[nH]c2ccc(C(=O)NCCCN(C)C3CCCCC3)cc2c1C	none
COc1cccc(F)c1C(C[N+](=O)[O-])c1c(N)n(C)c(=O)n(C)c1=O (configuration not stated)	KB-V1 MDR tox inconclusive, MCF10A rereplic 7.3µM, KB-3-1 cytotox inconclusive, HT1080 IDH1KD tx 5.8µM, HT1080NT lethal 10µM, SW480 rerep 4.1µM
Cc1ccc2[nH]c(CN3CCC(CO)(CC4CCCCO4)CC3)c(C)c2c1 (configuration not stated)	KB-V1 MDR tox inconclusive, HT1080 IDH1KD tx 13µM, HT1080NT lethal inconclusive
CC1(C(=O)NCCC(F)(F)F)Cc2c(-c3ccccc3)ccnc2O1 (configuration not stated)	KB-V1 MDR tox 21µM, KB-3-1 cytotox inconclusive, HT1080 IDH1KD tx inconclusive (no result: MCF10A rereplic, SW480 rerep)
Cc1ccc(Nc2c(-c3ccc(N4CCOCC4)cc3)nc3ncccn23)cc1C	MCF10A rereplic inconclusive, SW480 rerep 23µM
Cc1cccc(C(=O)N2CCc3cc(-c4nc(NC(=O)CN5CCCC5)sc4C)ccc32)c1	MCF10A rereplic 18.4µM, HT1080 IDH1KD tx inconclusive, HT1080NT lethal inconclusive, SW480 rerep inconclusive
O=[N+]([O-])c1cccc2[nH]cnc12	none (no result: MCF10A rereplic, HT1080 IDH1KD tx, HT1080NT lethal, SW480 rerep)
COc1cccc(C(=O)Nc2nc(-c3nnn(-c4cccc(Cl)c4C)c3C)ns2)c1	KB-3-1 cytotox 14.6µM (no result: MCF10A rereplic, HT1080 IDH1KD tx, HT1080NT lethal, SW480 rerep)
COc1ccc(Nc2cc(C)nc3nc(C)nn23)c(OC)c1	none
CC(C)C(=O)N1CCN(c2ccc(NC(=O)c3ccc([N+](=O)[O-])o3)cc2)CC1	KB-V1 MDR tox inconclusive, MCF10A rereplic 2.59µM, KB-3-1 cytotox inconclusive, HT1080 IDH1KD tx 7.31µM, HT1080NT lethal 11.6µM
O=S(=O)(c1ccc(-c2csc(Nc3ccc(Br)cc3)n2)cc1)N1CCCC1	KB-V1 MDR tox inconclusive, KB-3-1 cytotox inconclusive, HT1080 IDH1KD tx inconclusive, HT1080NT lethal inconclusive
CCCn1nnnc1NCc1ccccc1OCc1cccs1	none
COc1ccc(NC(=O)C2CCCN(S(=O)(=O)c3c(C)n[nH]c3C)C2)cc1OC (configuration not stated)	MCF10A rereplic 2.06µM
COCCCN=C1NN=C(c2cc(C)n(Cc3ccco3)c2C)CS1	KB-V1 MDR tox inconclusive, MCF10A rereplic inconclusive, KB-3-1 cytotox inconclusive, HT1080 IDH1KD tx 1.64µM, HT1080NT lethal 1.64µM, SW480 rerep 5.8µM
Cc1ccc(CN2CCN(/N=C/C=C/c3ccccc3[N+](=O)[O-])CC2)cc1	MCF10A rereplic inconclusive, SW480 rerep inconclusive
Cc1ccc(-c2nnc3n2N=C(c2ccc(Br)cc2)CS3)cc1	none
CCC(C)NC(=O)C1CCN(S(=O)(=O)c2ccc3c(ccn3CC)c2)CC1 (configuration not stated)	none (no result: MCF10A rereplic, HT1080 IDH1KD tx, HT1080NT lethal, SW480 rerep)
